Source: ChEMBL document CHEMBL3433997, “St. Jude Leishmania screening dataset” (2016)

target: Solute carrier family 2, facilitated glucose transporter member 1 (Homo sapiens) (UniProt P11166); assay: ST_JUDE_LEISH: Cytotoxicity at 2uM final concentration against transgenic Leishmania Mexicana promastigotes LmGLUT1 that are glucose transport deficient and complemented with the human glucose transporter GLUT1. Activity is measured by DNA content using SYBR green in vitro; assay type: functional
Sequence (P11166 whole entry): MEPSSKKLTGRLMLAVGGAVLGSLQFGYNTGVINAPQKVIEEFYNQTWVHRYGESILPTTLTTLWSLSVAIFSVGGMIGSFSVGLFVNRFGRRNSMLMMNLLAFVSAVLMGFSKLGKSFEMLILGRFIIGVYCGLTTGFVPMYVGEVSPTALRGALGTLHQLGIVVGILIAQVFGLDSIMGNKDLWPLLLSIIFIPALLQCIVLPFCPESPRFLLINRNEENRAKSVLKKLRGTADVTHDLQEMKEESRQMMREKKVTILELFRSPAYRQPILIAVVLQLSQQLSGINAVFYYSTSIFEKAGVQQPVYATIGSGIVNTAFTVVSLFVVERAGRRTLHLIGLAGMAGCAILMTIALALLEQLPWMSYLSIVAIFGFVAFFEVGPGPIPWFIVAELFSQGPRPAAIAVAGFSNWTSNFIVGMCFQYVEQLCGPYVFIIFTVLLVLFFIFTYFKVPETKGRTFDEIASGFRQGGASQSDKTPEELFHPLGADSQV

Row | SMILES | inhibition [%]
1 | COc1cccc(C2=CC(C)(C)Oc3cc(OCCN(C)C)ccc32)c1 | 0.35
2 | COC(=O)c1cccc(CNCc2ccc(-c3ccc(-c4nc5cc(C(F)(F)F)ccc5[nH]4)s3)cc2)c1 | 1.72
3 | CN1CCC(NCc2cccc(-c3cccc(S(=O)(=O)NCc4ccccc4)c3)c2)CC1 | 4.86
4 | Clc1ccc(-n2cnc3c(Nc4ccc(Oc5ccccc5)cc4)ncnc32)cc1Cl | 1.38
5 | CCCCCCN1CCCN(Cc2ccc(C(=O)Nc3cccc(CC)c3)cc2)CC1 | 4.76
6 | N=C(N)Nc1ccc(Cc2ccc(NC(=N)N)cc2)cc1 | -0.68
7 | CC1(C)CC2CC(C)(CN2C(=O)c2cc(C(C)(C)C)nn2Cc2ccccc2)C1 (stereo unspecified) | 7.67
8 | CCOc1cc(CNCCCCCCNCc2cc(OCC)c(OCC)c3ccccc23)c2ccccc2c1OCC | 58.6
9 | CCCCCn1c(Sc2ccc(C#N)c([N+](=O)[O-])c2)nnc1-c1ccccc1 | 8.41
10 | COc1ccccc1C(=O)Nc1cccc(N2CCC(NCc3ccc(-n4cccn4)cc3)CC2)c1 | 9.93
11 | O=C(Nc1cccc(OC2CCN(Cc3ccccc3)CC2)c1)c1ccc(Cl)c(Cl)c1 | 3.35
12 | CCCCc1ccc(NC(=O)Nc2ccc3c(c2)CCNCC3)cc1 | 0.82
13 | CC(C)(CNCc1ccccc1)c1nc(-c2ccc(Cl)c(O)c2)c(-c2ccncc2)[nH]1 | 4.28
14 | CCCCCCNC(=N)c1ccc(OCCCCCOc2ccc(C(=N)NCCCCCC)cc2)cc1 | 58.5
15 | Clc1cc(Nc2ncnc3sc(C#Cc4ncc[nH]4)cc23)ccc1OCc1ccccn1 | -0.91
16 | O=c1cc(NCCCNCc2cccc(OC(F)(F)F)c2)[nH]c2ccccc12 | 2.97
